Results on ten compounds are retold here after PubChem BioAssay (NCATS).

Experiment [1] can be described thus: qHTS for Inhibitors of the Functional Ribonucleoprotein Complex (vRNP) of Lassa (LASV) Arenavirus: LASV Primary Screen - GLuc reporter signal (AID 1347082; calls by dose curve; tested in HEK293 reporter line; also: % is scaled to controls: 0 for no effect and ±100 for the full control effect; nearly all actives have a fitted effect of over 60% in size). Background: Quantitative high-throughput screening tests each substance at several concentrations.
A short description of experiment [2]: qHTS for Inhibitors of the Functional Ribonucleoprotein Complex (vRNP) of Lassa (LASV) Arenavirus: Viability assay - alamar blue signal for LASV Primary Screen (AID 1347083; calls by dose curve; tested in HEK293 reporter line; also: % is scaled to controls: 0 for no effect and ±100 for the full control effect; nearly all actives have a fitted effect of over 80% in size).
Experiment [3] in a line: qHTS for Inhibitors of the Functional Ribonucleoprotein Complex (vRNP) of Lymphocytic Choriomeningitis Arenaviruses (LCMV): Viability assay - alamar blue signal for LCMV Primary Screen (AID 1347085; calls by dose curve; tested in HEK293 reporter line; also: % is scaled to controls: 0 for no effect and ±100 for the full control effect; nearly all actives have a fitted effect of over 80% in size).
Experiment [4] addresses Nucleoprotein (Lymphocytic choriomeningitis virus (strain Armstrong)) (UniProt P09992). Kind of experiment: qHTS for Inhibitors of the Functional Ribonucleoprotein Complex (vRNP) of Lymphocytic Choriomeningitis Arenaviruses (LCMV): LCMV Primary Screen - GLuc reporter signal (AID 1347086). Also: % is scaled to controls: 0 for no effect and ±100 for the full control effect; nearly all actives have a fitted effect of over 70% in size.
A short description of experiment [5]: Primary qHTS for inhibitors of SARS-S pseudo-typed particle cell entry (AID 1479145). Also: % is scaled to controls: 0 for no effect and ±100 for the full control effect; nearly all actives have a fitted effect of over 45% in size.
Experiment [6] can be described thus: Primary qHTS for Huh7 cytotoxicity: counterscreen for inhibitors of MERS-S pseudotyped particle cell entry (AID 1479147). The conditions noted are these: outcome: dose series up to 57.1 µM unless noted.
The nature of experiment [7]: Primary qHTS for inhibitors of MERS-S pseudo-typed particle cell entry (AID 1479149). Also: nearly all actives have a fitted effect of over 60% in size. As to activity change, negative = inhibition: % is scaled to controls: 0 for no effect and ±100 for the full control effect.
The nature of experiment [8]: Primary qHTS for Vero E6 cytotoxicity: counterscreen for inhibitors of SARS-S pseudo-typed particle cell entry (AID 1479150). The settings on record: outcome: dose series up to 57.1 µM unless noted.
The nature of experiment [9]: Cytotoxicity counterscreen for inhibitors of SARS-CoV-2 cell entry (AID 1645845). Also: nearly all actives have a fitted effect of over 50% in size. Summed up: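 Counterscreen run in the same HEK293-ACE2 line as the pseudotyped-particle entry assay, without particles. Viability after 48 h at 37 C was read as ATP luminescence, scaled between cell-containing and cell-free wells.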
On the technique in general: Counterscreens check selectivity or assay interference.

The test system of the next experiment is CRL-7250. Kind of experiment: qHTS assay to identify novel small-molecules to repurpose for Merkel cell carcinoma treatment (AID 1296009; active = well fitted curve in the direction sought with a large enough effect; an effect the other way counts as inactive or inconclusive; also: nearly all actives have a fitted effect of over 60% in size). The conditions noted are these: MCC and control cell lines, CellTiter-Glo viability, 72 h; series mostly up to 92 µM. In a few lines: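 CellTiter-Glo luminescence after 72 hr compound exposure at 37 degree celsius gave cell viability. Libraries NPC and MIPE were run as 8- and 11-point dose responses; RLUs normalized to DMSO (negative) and no-cell (cytotoxicity) controls.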

The nature of experiment [10]: Primary qHTS to identify inhibitors of SARS-CoV-2 cell entry (AID 1645846). Also: nearly all actives have a fitted effect of over 45% in size. The conditions noted are these: activity change, negative = inhibition: at 57.1 µM (top of the series) unless noted. In a few lines:
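Entry measured by luciferase signal 48 h after adding SARS-CoV-2-S pseudotyped MLV particles to HEK293-ACE2 cells preincubated 1 h with compounds. Normalisation: bald particles and spike particles.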

Experiment [11] in a line: Validation screen for inhibitors of Lassa infection (AID 463096). Also: % is scaled to controls: 0 for no effect and ±100 for the full control effect.
Experiment [12] in a line: Inducers of the Endoplasmic Reticulum Stress Response (ERSR) in human glioma: Validation (AID 504836; active = well fitted curve in the direction sought with a large enough effect; an effect the other way counts as inactive or inconclusive; also: 0% is about no effect). Summed up:
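Stably transfected U87-MG glioma cells carrying a GRP78-based luciferase sensor; 16 h compound incubation. Luminescence end-point read 10 min after Bright-Glo addition at room temperature.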

Experiment [13] in a line: qHTS profiling of the MIPE4 collection as inhibitors of Plasmodium falciparum (DD2) proliferation (AID 743345; call rule not given here). The settings on record: P. falciparum Dd2 in erythrocytes, SYBR Green DNA, 72 h; at 28.5 µM (top of the series) unless noted. In a few lines:
(§1)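 Parasite DNA was quantified by SYBR Green I fluorescence (ex 485, em 535 nm) after overnight lysis in saponin/Triton buffer at room temperature. Cultures at 0.3% parasitemia and 2.5% hematocrit were first exposed to compound for 72 h at 37 C; signals were normalised to artemisinin (0.29 uM) and vehicle wells.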

The nature of experiment [14]: qHTS profiling of the MIPE4 collection as inhibitors of Plasmodium falciparum (DD2) proliferation (Rep 2) (AID 743346; call rule not given here). The conditions noted are these: P. falciparum Dd2 in erythrocytes, SYBR Green DNA, 72 h; at 28.5 µM (top of the series) unless noted. In a few lines:
as §1

The nature of experiment [15]: qHTS profiling of the MIPE4 collection as inhibitors of Plasmodium falciparum (3D7) proliferation (AID 743344; call rule not given here;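 also: scaled between DMSO vehicle wells and 0.29 µM artemisinin as full inhibition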). The conditions noted are these: P. falciparum 3D7 in erythrocytes, SYBR Green DNA fluorescence, 72 h; at 28.5 µM (top of the series) unless noted. In a few lines: as §1
The nature of experiment [16]: qHTS profiling of the MIPE4 collection as inhibitors of Plasmodium falciparum (HB3) proliferation (AID 743347; call rule not given here;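 also: plate controls were DMSO vehicle wells for no effect and artemisinin wells for full effect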). The settings on record: P. falciparum HB3 in erythrocytes, SYBR Green DNA, 72 h; at 28.5 µM (top of the series) unless noted. Summed up: as §1

Records with an inconclusive call do not appear. The source made the active and inactive calls. Unless noted, calls follow the shape of the full dose curve.

Chain of Nucleoprotein (Lymphocytic choriomeningitis virus (strain Armstrong)) (P09992 whole entry, looked up): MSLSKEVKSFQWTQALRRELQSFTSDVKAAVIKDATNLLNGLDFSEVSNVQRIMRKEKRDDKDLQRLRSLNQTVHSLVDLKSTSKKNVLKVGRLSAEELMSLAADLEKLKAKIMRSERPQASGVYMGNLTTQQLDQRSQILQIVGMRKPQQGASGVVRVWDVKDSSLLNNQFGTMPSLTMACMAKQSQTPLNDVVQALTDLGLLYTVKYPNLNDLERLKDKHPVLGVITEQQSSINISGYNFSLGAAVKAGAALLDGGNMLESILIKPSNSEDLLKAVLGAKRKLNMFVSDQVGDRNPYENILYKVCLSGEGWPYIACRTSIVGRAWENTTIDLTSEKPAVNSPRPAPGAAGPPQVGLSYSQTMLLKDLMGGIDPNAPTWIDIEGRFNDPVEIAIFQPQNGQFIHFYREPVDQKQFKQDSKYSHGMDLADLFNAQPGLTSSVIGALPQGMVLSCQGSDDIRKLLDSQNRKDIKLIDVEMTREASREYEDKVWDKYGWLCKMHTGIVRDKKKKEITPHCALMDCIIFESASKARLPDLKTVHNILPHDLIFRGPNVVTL

As to `O=C(O)CCn1c2c(c3ccccc31)C[C@H](NS(=O)(=O)c1ccc(F)cc1)CC2`, the Potency result in experiment [1], in experiment [2], in experiment [3], in [4], in experiment [5] and in [7] was “inactive” throughout. Moreover, the Potency entry (in [9]; in the experiment on CRL-7250) was “inactive” each time. For the same compound, the result in experiment [6] and in experiment [8] was inactive.
For `COc1cc(/C=C/C(=O)OC2CC3CCC2(C)C3(C)C)ccc1O` (configuration not stated), the Potency result (in experiment [1]; in [2]; in experiment [3]; in experiment [4]; with CRL-7250) was “inactive” in each case.
For `CCCCCCCCCC(=O)N[C@@H](Cc1c[nH]c2ccccc12)C(=O)N[C@H](CC(N)=O)C(=O)N[C@@H](CC(=O)O)C(=O)N[C@@H]1C(=O)NCC(=O)N[C@@H](CCCN)C(=O)N[C@@H](CC(=O)O)C(=O)N[C@H](C)C(=O)N[C@@H](CC(=O)O)C(=O)NCC(=O)N[C@H](CO)C(=O)N[C@@H]([C@@H](C)CC(=O)O)C(=O)N[C@@H](CC(=O)c2ccccc2N)C(=O)O[C@@H]1C`, the Potency entry in experiment [1], in experiment [2], in experiment [3], in experiment [4], in [5] and in [7] was “inactive” throughout. Further, the Potency entry (in [9]; in experiment [10]; in the experiment on CRL-7250) was “inactive” in each case. In addition, in experiment [6], the outcome is “inactive [at 26.4 µM]”. For the same compound, the compound was called inactive in [8]. For the same compound, in experiment [10], the activity change, negative = inhibition was -32.9% [at 27.1 µM].
With `CC1COC2(CCN(c3nc(=O)c4cc(C(F)(F)F)cc([N+](=O)[O-])c4s3)CC2)O1` (configuration not stated), the Potency result (in experiment [1]; in experiment [2]; in experiment [3]; in experiment [4]; in experiment [9]; in the experiment with CRL-7250) was “inactive” in each case.
For the compound `CN(C)CC(=O)N1CCC(c2ccc(NC(=O)c3ncc(C#N)[nH]3)c(C3=CCCCC3)c2)CC1`, the Potency result (in experiment [1]; in experiment [2]; in experiment [3]; in [4]; in experiment [9]; with CRL-7250) was “inactive” each time.
Consider `CC(C(C)N1CC(=O)NC(=O)C1)N1CC(=O)NC(=O)C1` (configuration not stated), for which the Potency entry (in experiment [1]; in experiment [2]; in experiment [3]; in experiment [4]; in [9]; in the experiment with CRL-7250) was “inactive” each time. The activity change, negative = inhibition in [10] is -28.5%.
`O=C(O)C1CCCN(CCC=C(c2ccccc2)c2ccccc2)C1` (configuration not stated): the Potency result in experiment [11], in [1], in experiment [2], in [3], in experiment [4] and in experiment [9] was “inactive” each time. Further, the Potency result in the experiment on CRL-7250 was “inactive”. In [12], the call was inactive. In experiment [10], the activity change, negative = inhibition was -1.36%.
In the case of `CCOc1ccccc1OCCNC(C)Cc1ccc(OC)c(S(N)(=O)=O)c1` (configuration not stated), the Potency result (in experiment [1]; in [2]; in [4]; in the experiment on CRL-7250) was “inactive” each time.
Regarding `OC[C@H]1OC(O)C[C@@H](O)[C@H]1O` (some centres not stated), the parasite growth remaining, % of DMSO control (lower = more inhibition) in [13] turned out to be 88.2%. Also, in experiment [14], the parasite growth, % of control (lower = inhibition) is 96%. Moreover, the Potency entry (in experiment [1]; in [2]; in experiment [3]; in experiment [4]; in experiment [9]; in the experiment on CRL-7250) was “inactive” each time. Further, the activity change, negative = inhibition in experiment [10] was -3.07%.
In turn, `CCN1C[C@H](C)n2c(c(O)c3c(=O)n(Cc4ccc(F)c(Cl)c4)nc(C(=O)NC)c32)C1=O` registered a parasite growth, % of DMSO control in [15] of 43.2%. The compound further gave a parasite growth remaining, % of DMSO control (lower = more inhibition) in [13] of 55.9%. For the same compound, the parasite growth, % of control (lower = inhibition) in experiment [14] stood at 45.4%. In addition, in experiment [16], the growth, % of control turned out to be 48.6%. In addition, the Potency entry (in experiment [1]; in experiment [2]; in experiment [3]; in experiment [4]; in the experiment with CRL-7250) was “inactive” each time.
